According to PubChem BioAssay (NCATS):
Inconclusive results are not listed. Activity calls are given as the source filed them. Calls follow the shape of the dose curve; as a rule, active = well fitted curve in the direction sought with a large enough effect; inconclusive = small, poorly fitted or top-dose-only effect, or another doubt; inactive = no such curve, though single readings can be large; an effect the other way counts as inactive or inconclusive.

Experiments:
3D7 = experiment: qHTS profiling for inhibitors of Plasmodium falciparum proliferation (AID 504749); also: nearly all actives have a fitted effect of over 60% in size; conditions: P. falciparum in erythrocytes, SYBR Green DNA, 72 h; series mostly up to 12.8 µM
Method in brief: (§1)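 Parasite proliferation within erythrocytes, 72 h exposure. Endpoint: SYBR Green I fluorescence after overnight lysis at room temperature. Controls: 0.29 uM artemisinin, DMSO.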

AA1029 = experiment: as above; conditions: P. falciparum in erythrocytes, SYBR Green DNA, 72 h; series mostly up to 12.8 µM
Method in brief: as §1

ATS189 = experiment: as above; conditions: P. falciparum in erythrocytes, SYBR Green DNA, 72 h; series mostly up to 12.8 µM
Method in brief: as §1

CP247 = experiment: as above; conditions: P. falciparum in erythrocytes, SYBR Green DNA, 72 h; series mostly up to 12.8 µM
Method in brief: as §1

CP268 = experiment: as above; conditions: P. falciparum in erythrocytes, SYBR Green DNA, 72 h; series mostly up to 12.8 µM
Method in brief: as §1

CP286 = experiment: as above; conditions: P. falciparum in erythrocytes, SYBR Green DNA, 72 h; series mostly up to 12.8 µM
Method in brief: as §1

PAD = experiment: as above; conditions: P. falciparum in erythrocytes, SYBR Green DNA, 72 h; series mostly up to 12.8 µM
Method in brief: as §1

TAB109 = experiment: as above; conditions: P. falciparum in erythrocytes, SYBR Green DNA, 72 h; series mostly up to 12.8 µM
Method in brief: as §1

TAB165 = experiment: as above; conditions: P. falciparum in erythrocytes, SYBR Green DNA, 72 h; series mostly up to 12.8 µM
Method in brief: as §1

[1] = S16 Schwann cell viability assay (CellTiter-Glo assay) (AID 624031);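 also: cellular ATP luminescence as a viability measure; nearly all actives have a fitted effect of over 70% in size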
Method in brief: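 Native S16 Schwann cells (rat), serum-containing medium, overnight attachment then 24 h drug exposure at 37 °C/5% CO2. CellTiter-Glo ATP signal; normalized to cell-free and vehicle wells.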

7G8 = experiment: qHTS profiling for inhibitors of Plasmodium falciparum proliferation (AID 504749); also: nearly all actives have a fitted effect of over 60% in size; conditions: P. falciparum in erythrocytes, SYBR Green DNA, 72 h; series mostly up to 12.8 µM
Method in brief: as §1

CP191 = experiment: as above; conditions: P. falciparum in erythrocytes, SYBR Green DNA, 72 h; series mostly up to 12.8 µM
Method in brief: as §1

CP194 = experiment: as above; conditions: P. falciparum in erythrocytes, SYBR Green DNA, 72 h; series mostly up to 12.8 µM
Method in brief: as §1

CP203 = experiment: as above; conditions: P. falciparum in erythrocytes, SYBR Green DNA, 72 h; series mostly up to 12.8 µM
Method in brief: as §1

CP215 = experiment: as above; conditions: P. falciparum in erythrocytes, SYBR Green DNA, 72 h; series mostly up to 28.7 µM
Method in brief: as §1

CP237 = experiment: as above; conditions: P. falciparum in erythrocytes, SYBR Green DNA, 72 h; series mostly up to 12.8 µM
Method in brief: as §1

DIV30 = experiment: as above; conditions: P. falciparum in erythrocytes, SYBR Green DNA, 72 h; series mostly up to 12.8 µM
Method in brief: as §1

ICS = experiment: as above; conditions: P. falciparum in erythrocytes, SYBR Green DNA, 72 h; series mostly up to 12.8 µM
Method in brief: as §1

P94_40 = experiment: as above; conditions: P. falciparum in erythrocytes, SYBR Green DNA, 72 h; series mostly up to 12.8 µM
Method in brief: as §1

PC26 = experiment: as above; conditions: P. falciparum in erythrocytes, SYBR Green DNA, 72 h; series mostly up to 12.8 µM
Method in brief: as §1

Measured: Potency

C[C@@H](CN(C)C)CN1c2ccccc2CCc2ccccc21
inactive: 3D7 | AA1029 | ATS189 | CP247 | CP268 | CP286 | PAD | TAB109 | TAB165

CCN1C(=O)N[C@@H](c2ccccc2)C1=O
inactive: [1] | 3D7 | 7G8 | AA1029 | ATS189 | CP191 | CP194 | CP203 | CP215 | CP237 | CP247 | CP268 | CP286 | DIV30 | ICS | P94_40 | PAD | PC26 | TAB109 | TAB165

O=C(O)/C=C\c1ccc(Cn2ccnc2)cc1
inactive: [1] | 3D7 | 7G8 | AA1029 | ATS189 | CP191 | CP194 | CP203 | CP215 | CP237 | CP247 | CP268 | CP286 | DIV30 | ICS | P94_40 | PAD | PC26 | TAB109 | TAB165

CC1(C)Oc2ccc(C#N)cc2[C@H](N2CCCC2=O)[C@H]1O
inactive: [1] | 3D7 | 7G8 | AA1029 | ATS189 | CP191 | CP194 | CP203 | CP215 | CP237 | CP247 | CP268 | CP286 | DIV30 | ICS | P94_40 | PAD | PC26 | TAB109 | TAB165

C[N+]1(C)CCC[C@@H](OC(=O)C(O)(c2ccccc2)c2ccccc2)C1
inactive: [1] | 3D7 | 7G8 | AA1029 | ATS189 | CP191 | CP194 | CP203 | CP237 | CP247 | CP268 | CP286 | DIV30 | ICS | P94_40 | PAD | PC26 | TAB109 | TAB165

C[C@@H](C(=O)O)c1cccc(C(=O)c2ccccc2)c1
inactive: [1]

COc1c(O)cc2c(c1O)[C@@H]1O[C@@H](CO)[C@@H](O)[C@@H](O)[C@@H]1OC2=O
inactive: [1] | 3D7 | 7G8 | AA1029 | ATS189 | CP191 | CP194 | CP203 | CP215 | CP237 | CP247 | CP268 | CP286 | DIV30 | ICS | P94_40 | PAD | PC26 | TAB109 | TAB165

CC1(C)O[C@@H]2C[C@H]3[C@H]4C[C@H](F)C5=CC(=O)C=C[C@@]5(C)[C@@H]4[C@H](O)C[C@]3(C)[C@]2(C(=O)CO)O1
inactive: [1] | 3D7 | 7G8 | AA1029 | ATS189 | CP191 | CP194 | CP203 | CP215 | CP237 | CP247 | CP268 | CP286 | DIV30 | ICS | P94_40 | PAD | PC26 | TAB109 | TAB165

CN[C@@H](CC(C)C)C(=O)N[C@@H]1C(=O)N[C@H](CC(N)=O)C(=O)N[C@@H]2C(=O)N[C@H]3C(=O)N[C@H](C(=O)N[C@H](C(=O)O)c4cc(O)cc(O)c4-c4cc3ccc4O)[C@H](O)c3ccc(c(Cl)c3)Oc3cc2cc(c3O[C@H]2O[C@@H](CO)[C@@H](O)[C@@H](O)[C@@H]2O[C@@H]2C[C@](C)(N)[C@H](O)[C@H](C)O2)Oc2ccc(cc2Cl)[C@@H]1O
inactive: [1] | 3D7 | 7G8 | AA1029 | ATS189 | CP191 | CP194 | CP203 | CP215 | CP237 | CP247 | CP268 | CP286 | DIV30 | ICS | P94_40 | PAD | PC26 | TAB109 | TAB165

O=C(Cc1cccs1)NC1C(=O)N2C(C(=O)[O-])=C(C[n+]3ccccc3)CSC12 (stereo not drawn)
inactive: 3D7 | 7G8 | AA1029 | ATS189 | CP191 | CP194 | CP203 | CP215 | CP237 | CP247 | CP268 | CP286 | DIV30 | ICS | P94_40 | PAD | PC26 | TAB109 | TAB165

O=c1[nH]cnc2c1ncn2C1OC(CO)C(O)C1O (stereo not drawn)
inactive: [1] | 3D7 | 7G8 | AA1029 | ATS189 | CP191 | CP194 | CP203 | CP215 | CP237 | CP247 | CP268 | CP286 | DIV30 | ICS | P94_40 | PAD | PC26 | TAB109 | TAB165

CO/N=C(/C(=O)NC1C(=O)N2C(C(=O)O)=C(CSc3nc(=O)c(O)nn3C)CSC12)c1csc(N)n1 (stereo not drawn)
inactive: [1] | 3D7 | 7G8 | AA1029 | ATS189 | CP191 | CP194 | CP203 | CP215 | CP237 | CP247 | CP268 | CP286 | DIV30 | ICS | P94_40 | PAD | PC26 | TAB109 | TAB165
